# Measured values published in PubChem BioAssay AID588342 (National Center for Advancing Translational Sciences (NCATS), 2011).
# In all, about 360,000 compounds went through this assay and about 25,000 (6.9%) were called active. Roughly 9% stayed inconclusive and do not appear here. What follows is part of a selection rich in actives, with near analogues and random picks from the rest. A number with no mark means an inactive call. Calls follow the shape of the dose curve; as a rule, active = well fitted inhibition curve with a large enough effect; inconclusive = small, poorly fitted or top-dose-only effect; inactive = flat fitted curve, though single readings scatter.
# Target: Luciferin 4-monooxygenase (Photinus pyralis) (UniProt P08659)
# Test: qHTS profiling assay for firefly luciferase inhibitor/activator using purifed enzyme and Km concentrations of substrates (counterscreen for miR-21 project); also: nearly all actives have a fitted effect of over 55% in size;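 as to activity change, negative = inhibition: plate controls were vehicle for no effect and reference inhibitor for full effect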
# Details: purified FLuc, luminescence inhibition; series mostly up to 57.5 µM; activity change, negative = inhibition: at the top concentration
# Method in brief: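 Biochemical qHTS of compounds, final roughly 60 µM downward over six points, against 10 nM purified firefly luciferase using Km concentrations of substrates (10 uM D-luciferin, 10 uM ATP) in Tris acetate pH 7.5 buffer; luminescence output.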
# Potency is read from the fitted curve at half-maximal effect.
# Sequence of Luciferin 4-monooxygenase (Photinus pyralis) (P08659 whole entry, looked up): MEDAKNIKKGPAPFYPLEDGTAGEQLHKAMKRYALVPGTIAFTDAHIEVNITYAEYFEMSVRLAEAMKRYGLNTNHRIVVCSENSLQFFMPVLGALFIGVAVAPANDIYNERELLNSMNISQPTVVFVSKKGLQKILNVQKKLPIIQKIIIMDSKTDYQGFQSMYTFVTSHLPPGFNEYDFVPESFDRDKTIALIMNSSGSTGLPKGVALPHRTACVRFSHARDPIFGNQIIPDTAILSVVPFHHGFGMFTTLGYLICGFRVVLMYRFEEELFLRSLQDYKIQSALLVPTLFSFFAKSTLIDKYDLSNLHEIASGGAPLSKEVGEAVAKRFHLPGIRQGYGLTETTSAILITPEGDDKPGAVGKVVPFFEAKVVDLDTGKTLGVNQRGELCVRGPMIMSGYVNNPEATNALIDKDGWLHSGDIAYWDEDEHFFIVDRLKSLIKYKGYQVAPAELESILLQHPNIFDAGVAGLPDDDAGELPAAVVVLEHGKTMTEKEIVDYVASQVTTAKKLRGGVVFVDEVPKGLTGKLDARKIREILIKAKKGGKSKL
Compound,"activity change, negative = inhibition",Potency
Cc1ccc(Cc2nc(-c3cccc(C)c3)no2)cc1,,10.7 µM (active)
CCc1ccc(CNC(=O)c2cc3c(=O)n(CC)c4ccccc4c3s2)cc1,1.5%,
CSCCC(C(=O)NC1=NCCS1)N1C(=O)c2ccccc2C1=O (stereo not given),2.14%,
CS(=O)(=O)c1ccccc1C(=O)Nc1ccc2sccc2c1,1.48%,
Cc1nc(NC2=NC(C(=O)Nc3ccc(Cl)cc3)CC(=O)N2)nc2ccccc12 (stereo not given),0.404%,
Cn1c(=NC(=O)c2cnccn2)sc2ccccc21,,4.78 µM (active)
N#CC(C#N)=CN=c1ccn(Cc2ccc(Cl)cc2Cl)cc1,0.66%,
Cc1nn(Cc2ccccc2)c(C)c1CNC(=O)c1ccc(F)c(S(=O)(=O)N2CCOCC2)c1,5.42%,
CCC(=O)c1ccc(OCC(=O)N(CC)CC2COc3ccccc3O2)cc1 (stereo not given),11.9%,
O=S(=O)(NCc1ccc(Cl)cc1Cl)c1cccs1,-19.7%,
Cc1ccc(C)c(-n2cc(CN3CCN(C(=O)c4ncn[nH]4)CC3)c(-c3ccccc3)n2)c1,-4.47%,
O=C(NC1CCCCC1)c1ccc2c(c1)N(Cc1ccc(Cl)cc1)C(=O)c1ccccc1S2=O (stereo not given),3.17%,
COc1cccc2cc(C(N)=O)/c(=N\NC(=O)c3ccccc3)oc12,,1.69 µM (active)
Cc1cc(=O)oc(C)c1C(=O)Nc1cnc2ccccc2c1,-0.785%,
CCCN(CCC)CCNC(=O)c1ccc2c(c1)NC(=O)C(CS(=O)(=O)Cc1cccc(Br)c1)N2 (stereo not given),-2.74%,
CCn1c(=O)c(=O)[nH]c2c(=O)oc3ccc(S(=O)(=O)Nc4ccc(OC)cc4)cc3c21,1.02%,
COc1ccc(NC(=O)c2cc3cc(C)ccc3n2C)cc1,-4.75%,
CCOC(=O)c1cc(-c2ccccc2C)n(Cc2cc(C)no2)n1,-3.14%,
COc1ccc(OC)c(CNC(=O)c2c3c(nc4ccccc24)C(=O)N(C2CCCCC2)C3)c1,-2.95%,
Cc1cc(C)c(NC(=O)c2oc3ccccc3c2COc2ccccc2)c(C)c1,0.145%,
COc1cc(OC)c(NC(=O)N2CC3CCCN3c3ccccc32)cc1Cl (stereo not given),-9.36%,
CCOC(=O)c1cc(-c2ccccc2)n(CCC(=O)Nc2ccccc2CC)c1C,-1.81%,
O=C(CN1CCN(c2ccccn2)CC1)NC1CCCCC1,-0.747%,
COc1cccc(-n2c(=O)c3c(C)c(C(=O)N(C)C)sc3n(Cc3cccc(C)c3)c2=O)c1,-3.37%,
O=C(CN(C(=O)c1csnn1)c1cccc(Cl)c1)NC1CCCC1,0.359%,
O=C(CCSc1ccccc1)N1CCN(c2ccccc2F)CC1,,10.7 µM (active)
O=C(CCc1ccccc1)Nc1nn[nH]n1,0.606%,

Compound,"activity change, negative = inhibition",Potency
COc1ccc2c(c1)CCc1cn3ncc(C#N)c3nc1-2,3.08%,
Cc1ccnc(SCC(N)=O)n1,-2.98%,
CCc1ccc(-c2nnn(Cc3nn[nH]n3)n2)cc1,,26.9 µM (active)
CC(=NCc1ccco1)c1c(C(F)(F)F)[nH]n(-c2nc3ccccc3s2)c1=O,,7.57 µM (active)
CC(C)CC(=O)NC(=S)NNC(=O)c1cccc([N+](=O)[O-])c1,-3.1%,
Cc1ccc(NC(=O)CN2C(=O)CC(C)Sc3ccccc32)c(C)c1 (stereo not given),-9.71%,
Cc1noc(C)c1CCC(=O)O,-1.99%,
Cc1ccccc1Nc1nc(N)nc(COC(=O)CCC(=O)c2ccc(F)cc2)n1,4.1%,
O=C(CN1C(=O)S/C(=C\c2ccccc2F)C1=O)NCCCn1ccnc1,-17.9%,
Cc1cccc(C(=O)Nc2nnc(S(=O)(=O)N3CCCCCC3)s2)c1,,26.9 µM (active)
CCOC(=O)C1(Cc2ccccc2C)CCCN(C(=O)c2ccc(COC)o2)C1 (stereo not given),,21.3 µM (active)
O=C(/C=C/c1c(F)cccc1Cl)Nc1nn[nH]n1,-18%,
Cc1nc(-c2ccc(F)cc2)c(CC(=O)N(C)CC(=O)Nc2c(C)cccc2C)s1,-1.73%,
CN(c1ccc(C(=O)NCCC2=CCCCC2)cc1)S(C)(=O)=O,,9.53 µM (active)
CCOC(=O)c1sc(NC(=O)c2ccncc2)nc1C,,19 µM (active)
O=C(CCc1cn(Cc2ccc(F)cc2)c2ccccc12)NC1CCCCC1,-1.23%,
Cc1ccc(Nc2nc(CSc3nnc(-c4ccncc4)n3-c3ccccc3C)cs2)cc1,,21.3 µM (active)
Cc1ccc(C(C)C)c(OCCSc2nc3ccccc3n2CC(=O)O)c1,-0.728%,
CCNS(=O)(=O)c1ccc(NC(=O)CSc2nc(-c3ccco3)cc(C(F)(F)F)n2)cc1,2.67%,
COc1cccc(C(=O)NCc2ccc3c(c2)CCN3C(=O)c2ccncc2)c1,1.74%,
O=C(COC(=O)c1ccccn1)NNC(=O)c1ccc([N+](=O)[O-])cc1,2.2%,
O=C(Nc1ccon1)c1cccc(Cl)c1,3.05%,
Cc1ccc(C(=O)Nc2c(C#N)c(C)c(C)n2Cc2ccccc2)cc1,-1.22%,
CCOC(=O)c1ccc(NC(=O)CSc2nc3c([nH]c4ccccc43)c(=O)n2C)cc1,2.26%,
Cc1ccc(C(=O)COC(=O)C(Cc2c[nH]c3ccccc23)NC(=O)c2ccc(Br)cc2)cc1 (stereo not given),0.131%,
COc1ccc(OCc2cc(C(=O)NCC3(C)COC3)no2)c(Cl)c1,,19 µM (active)
Cc1cc2n(n1)C(c1cc(C(C)(C)C)c(O)cc1O)Nc1ccccc1-2 (stereo not given),-15.3%,

Compound,"activity change, negative = inhibition",Potency
O=C(Nc1ccc(C(=O)N2CCCCC2)cc1)c1cccc([N+](=O)[O-])c1,-9.29%,
Cc1cc(C)cc(NC(=O)Cn2nc(N3CCN(c4ccccc4)CC3)ccc2=O)c1,-14.4%,
O=C(CN(c1ccccc1)S(=O)(=O)c1ccc(Cl)cc1)Nc1ccccc1C(=O)N1CCCC1,-0.092%,
COc1ccc(-c2nnn(Cc3nc(N)nc(N4CCCCC4)n3)n2)cc1,0.313%,
Cc1nc(Nc2ccccc2F)c2nnn(Cc3ccccc3Cl)c2n1,-4.09%,
O=C(Oc1ccc(-c2nnco2)cc1)c1ccc(F)c(S(=O)(=O)N2CCOCC2)c1,4.2%,
CC1(c2nnc(Cc3ccccc3)o2)CC(c2ccccc2F)=NO1 (stereo not given),3.85%,
O=C(C1CC(=O)N(C2CCCC2)C1)N1CCN(c2cccc(C(F)(F)F)c2)CC1 (stereo not given),3.15%,
c1ccc(Nc2nc(-c3ccncc3)cs2)nc1,,4.78 µM (active)
COc1ccc(Cn2c(=O)c3oc4ccccc4c3n(CC(=O)Nc3ccc(F)cc3F)c2=O)cc1,1.11%,
O=C(/C=C/c1cn(CC(O)CN2CCc3ccccc32)c2ccccc12)c1ccc(Br)cc1 (stereo not given),-2.15%,
COc1cc2ccccc2cc1C(=O)Nc1ccccc1C,,8.49 µM (active)
COc1ccc(-n2c(=O)c3c(c4cc(OC)ccc4n3C)n(Cc3cccc(C)c3)c2=O)cc1,-0.917%,
CS(=O)(=O)Nc1cccc(C2=NN(S(=O)(=O)c3ccccc3)C(c3cccs3)C2)c1 (stereo not given),2.05%,
CCc1ccc(-c2cc(C(=O)NCc3ccco3)c3ccccc3n2)s1,,5.36 µM (active)
O=C(Cc1c(F)cccc1Cl)Nc1ccc(-n2cnnn2)cc1,2.75%,
CCOc1ccc(Nc2oc(/C=C/c3ccc(F)cc3)nc2C#N)cc1,-5.12%,
CCCOc1ccc(C2c3c(-c4ccccc4O)n[nH]c3C(=O)N2Cc2cccnc2)cc1 (stereo not given),-13.9%,
CCN(CC)S(=O)(=O)c1ccc2c(c1)N(CC(=O)NCC(C)c1ccccc1)C(=O)CO2 (stereo not given),-3.19%,
COc1cc2[nH]c(=O)n(Cc3ccc(C(=O)NCc4ccc(C)cc4)cc3)c(=O)c2cc1OC,1.8%,
Cn1c(=O)c2c(nc(SCC(=O)Nc3ccc(F)cc3)n2Cc2ccc(Cl)cc2)n(C)c1=O,-3.31%,
O=C(CSc1nc2ccccc2c(=O)n1-c1ccc(F)cc1)NC1CC1,0.482%,
O=C(Nc1ncc([N+](=O)[O-])s1)C1COc2ccccc2O1 (stereo not given),,21.3 µM (active)
CCOc1cc(/C=N/NC(=O)c2cc(-c3ccccc3)nc3ccccc23)ccc1O,,16.9 µM (active)
Cc1cc2ccccc2n1CCNC(=O)c1ccc(F)cc1,-11.8%,
Cn1c2ccccc2c(=O)c2c(=O)n(Cc3ccco3)c(COc3ccccc3)nc21,-6.43%,
Cc1occc1C(=O)Nc1nnc(-c2ccncc2)s1,-0.684% [at 2.3 µM],

Compound,"activity change, negative = inhibition",Potency
O=C(CCc1nc2sc3c(c2c(=O)[nH]1)CCCC3)NCC(=O)Nc1ccccc1Br,-1.92%,
CC(Oc1ccccc1F)C(=O)NN (stereo not given),1.14%,
CCS(=O)(=O)N1CCC(n2c(C)nc3cccnc32)CC1,0.647%,
O=C(NCc1ccc2c(c1)CCN2C(=O)c1ccccc1)c1ccccc1,-4.72%,
CC(C)(C)C(=O)Nc1ccc(-c2cn3cccnc3n2)cc1,,7.57 µM (active)
COc1ccc2c(C)c(CCC(=O)NCc3ccc(OC)c(OC)c3)c(=O)oc2c1,-2.04%,
CCCc1nn2c(=O)cc(COC(=O)c3ccc(NC(=O)C(C)Oc4ccccc4)cc3)nc2s1 (stereo not given),-6.12%,
C/C(=C\C(=O)c1cccnc1)Nc1ccc(C)c(C)c1,,6.75 µM (active)
O=C(N/N=C\c1cccnc1)c1cc(-c2ccccc2)nc2c(Cl)cccc12,-16.6%,
COc1ccc(CCNC(=O)COC(=O)C2CC2C)cc1 (stereo not given),5.85%,
COc1ccccc1N1CCN(C(=O)C(=O)N/N=C/c2ccccc2F)CC1,4.07%,
Cc1ccccc1NC(=O)c1c(NC(=O)c2ccccc2F)sc2c1CCC(C)C2 (stereo not given),-1.42%,
O=C(NCc1ccc(Cl)cc1)c1ccc2c(c1)nnn2C1CCCC1,-2.28%,
Cc1ccc2c(c1)c1ncn(Cc3ccc(F)cc3)c(=O)c1n2C,0.78%,
CC1CCCN(Cc2c(O)ccc3c(=O)c(Oc4ccc(C(C)(C)C)cc4)c(C(F)(F)F)oc23)C1 (stereo not given),-0.574%,
CC(=O)c1c(Nc2ccccc2)sc(C(=O)c2ccccc2)c1C,-3.32%,
CCOc1ccc(NC(=O)CC2C(=O)N(c3cccc(OC)c3)C(=O)N2C2CCCCC2)cc1 (stereo not given),-4.52%,
COCCNC(=S)N1CCC(NC(=O)C23CC4CC(CC(C4)C2)C3)CC1,,inactive
CN(C(=O)CN1C(=O)S/C(=C\c2ccccc2F)C1=O)C1CCS(=O)(=O)C1 (stereo not given),-13.4%,
CN(C)CCn1c2c(c(SCC(=O)NCc3ccccc3)nc1=O)CCC2,-2.52%,
C/C(=N\NC(=O)c1cc(-c2ccc(O)cc2)nc2ccccc12)c1cccnc1,,6.01 µM (active)
O=C(NCc1ccccc1CN1CCCC1)c1cccc(S(=O)(=O)Nc2ccc(F)cc2)c1,-1.42%,
O=C(Nc1ccc2nc(SCC(=O)N3CCCc4ccccc43)sc2c1)c1ccc(Cl)cc1,-16.4%,
CCc1cc2c(-c3ccccc3)cc(=O)oc2c2c1OCN(Cc1ccc(C)cc1)C2,-2.21%,
